RORgamma inh – qHTS for inhibitors of ROR gamma transcriptional activity; Drosophila S2 Gal4-RORgamma UAS-luciferase reporter, 20 h; Nuclear receptor ROR-gamma (Mus musculus), P51450; 310,000 compounds, 5.4% hits; Potency, µM (titrated, usually from 53.6 µM), inactives show at the highest dose activity change, negative = inhibition, actives largely listed as inhibitors; further: potency means the concentration at half of the fitted maximal effect; nearly all actives have a fitted effect of over 60% in size
Target sequence (P51450 whole entry, looked up, the tested form may be a part): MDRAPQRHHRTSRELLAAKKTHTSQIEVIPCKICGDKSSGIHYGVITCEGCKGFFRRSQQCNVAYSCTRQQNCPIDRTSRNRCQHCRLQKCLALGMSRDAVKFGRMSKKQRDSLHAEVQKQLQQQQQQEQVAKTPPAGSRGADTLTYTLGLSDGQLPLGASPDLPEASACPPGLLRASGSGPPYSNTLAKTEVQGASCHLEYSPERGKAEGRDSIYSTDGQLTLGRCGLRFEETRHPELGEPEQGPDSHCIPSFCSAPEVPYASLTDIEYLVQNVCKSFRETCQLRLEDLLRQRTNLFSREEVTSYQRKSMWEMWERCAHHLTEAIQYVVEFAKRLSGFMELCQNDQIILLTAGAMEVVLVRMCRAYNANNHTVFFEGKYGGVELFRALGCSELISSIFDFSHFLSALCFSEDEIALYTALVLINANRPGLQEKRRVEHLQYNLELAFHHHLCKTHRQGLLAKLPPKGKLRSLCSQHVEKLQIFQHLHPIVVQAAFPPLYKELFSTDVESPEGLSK
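Luminescence from a UAS-regulated Photinus luciferase reporter in stably transfected Drosophila Schneider cells is measured; decreased signal marks ROR gamma inhibition. Fusion expression is induced by 700 uM copper sulfate for 20 hr.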
TDP1 cell CPT – qHTS for Inhibitors of human tyrosyl-DNA phosphodiesterase 1 (TDP1): qHTS in cells in presence of CPT; chicken DT40 Tdp1-/-;hTDP1 cells + 20 nM CPT, ATP luminescence, 48 h; Potency, µM (series often up to 46.2 µM), for the others: at the top dose activity change, negative = growth inhibition, usual class: inhibitors; 420,000 compounds, 12% hits; AID 686979, 2013; further: potency means the concentration at half of the fitted maximal effect; nearly all actives have a fitted effect of over 55% in size
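Chicken DT40 Tdp1-/- cells stably complemented with human TDP1 were seeded at 400 cells/well in medium containing 20 nM camptothecin, exposed to pin-transferred compounds, and grown at 37 °C for at least 48 hr. Viability was read as ATP luminescence.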
VP16 counter – VP16 counterscreen qHTS for inhibitors of ROR gamma transcriptional activity | Drosophila S2 Gal4-VP16 UAS-luciferase, luminescence, 20 h | Potency, µM (doses to about 53.6 µM), without a hit: top-dose activity, negative = inhibition, most hits filed as inhibitors | 310,000 compounds, 3.5% hits | AID 2546, 2010;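 further: Gal4-VP16 expression switched on by copper sulfate through the metallothionein promoter; potency means the concentration at half of the fitted maximal effect; nearly all actives have a fitted effect of over 50% in size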
DT40 TDP1 no CPT – qHTS for Inhibitors of human tyrosyl-DNA phosphodiesterase 1 (TDP1): qHTS in cells in absence of CPT; 420,000 compounds, 15% hits; DT40 Tdp1-/- hTDP1 cells, no CPT, ATP luminescence, 48 h; AID 686978, 2013; Potency, µM (titrated, usually from 46.2 µM), without a hit: top-dose activity change, negative = growth inhibition, most hits filed as inhibitors; further: potency means the concentration at half of the fitted maximal effect; nearly all actives have a fitted effect of over 55% in size
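Cells were dispensed at 400 per well, compounds added by pin tool, plates incubated ≥48 hr at 37 °C, then CellTiter-Glo added for 30 min at room temperature before luminescence reading. Line: DT40 Tdp1-/- complemented with hTDP1; camptothecin omitted.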
IL1B secr inh – qHTS for Inhibitors of Inflammasome Signaling: IL-1-beta AlphaLISA Primary Screen | THP-1 LPS/ATP IL-1B secretion, AlphaLISA, 16 h; hits give low values | activity change, % at 57.5 µM | 360,000 compounds, 4.7% hits | AID 743279, 2014; in the data active means activity change below about -50%; inconclusive means mostly about -30% to -49%
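THP-1 cells pretreated 1 hr with compounds (up to 57.5 uM final), then stimulated with LPS (250 ng/mL final) plus ATP (1.25 mM final); secreted IL-1B measured by AlphaLISA after 16 hr, decreased signal indicating inhibition.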
ELG1 repair inh – qHTS screen for small molecules that inhibit ELG1-dependent DNA repair in human embryonic kidney (HEK293T) cells expressing luciferase-tagged ELG1; 330,000 compounds, 2.3% hits; Potency, µM (highest dose often 46.1 µM), for the others: top-dose activity change, negative = inhibition, most hits filed as inhibitors; HEK293T ELG1-luciferase reporter, luminescence, 16 h; DNA damage induced by 5-fluorouridine; further: potency means the concentration at half of the fitted maximal effect; nearly all actives have a fitted effect of over 55% in size
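5-Fluorouridine DNA damage + compound/DMSO, 2,000 cells/well, 16 h, 37 °C/5% CO2. ONE-Glo, 30 min RT, luminescence. Readout = decrease in reporter signal.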
* hit, by the source's call; ? = inconclusive; . = no result given; ! = a repeat was not active; [ ] = remark or other dose. This is a sample that favours compounds with a hit; in the whole collection about 21% have one here. Unless noted, the call rests on the fitted dose curve; in most records, active means well fitted curve in the direction sought with a large enough effect; inconclusive means small, poorly fitted or top-dose-only effect, or another doubt; inactive means no such curve, though single readings can be large; an effect the other way counts as inactive or inconclusive. On the % scale 0 is the no-effect control and ±100 the full control effect.

SMILES	RORgamma inh	TDP1 cell CPT	VP16 counter	DT40 TDP1 no CPT	IL1B secr inh	ELG1 repair inh
CC(C)CNC(=O)c1ccc(-c2ccc(F)c(F)c2)c2ccoc12	.	?	.	18µM*	-66*	.
CCCNC(=O)c1ccccc1SCc1c(C)noc1C	10%	-8%	-4%	-6%	19	-18%
O=c1[nH]c2cc(Cl)c(O)cc2o1	40%	.	-1%	.	.	.
CCCCCCN(CCCCCC)C(=O)Cc1c(-c2ccc(F)cc2)[nH]c2ccccc12	17%	9.4µM*!	-6%	13µM*	-12	-9%
COc1ccccc1C1CN(Cc2cccc(OCCO)c2)Cc2ccccc2O1 (stereo not given)	.	-2%[9.04 µM]	.	?	.	.
CC(=O)Nc1cccc(-n2nnc(SCC(=O)c3ccccc3)n2)c1	24%	-13%	2%	?	0	?
CC[C@]12c3[nH]c4ccc(Cl)cc4c3CCN1C(=O)[C@@H](CC(=O)NC(C)(C)C)C[C@@H]2C(=O)N1CCN(C(=O)c2ccco2)CC1	.	15µM*	.	18µM*	-3	-11%
COc1ncc2ncc(=O)n(CCc3ccccc3)c2n1	8%	-27%	18%	-15%	.	.
C=Cc1ccc(Cn2c(=O)cc(C)c3c(C)nn(-c4ccccc4)c32)cc1	.	-24%	.	1%	.	.
Cc1ccc(N=C2NC(=O)/C(=C\c3ccco3)S2)cc1	28%	-29%	?	?	0	?
FC(F)(F)c1ccc2c(c1)n(Cc1ccccc1)c1[n+]2CCCCC1	-14%	?	26%	?	-3	4%
O=C(Nc1ccc2c(c1)OCCO2)C1c2ccccc2OCC(=O)N1CCc1ccccc1 (stereo not given)	.	-1%	.	-2%	-14	.
Nc1nonc1C(=O)NCCNCc1ccccc1	-7%	-15%	-1%	-25%	19	-14%
Clc1cccc(-c2ccc(/C=N/n3cnnc3)o2)c1	34%	3%	2%	-2%	-54*	5%
CN1CCN(C(=O)c2ccc3c(c2)N(Cc2ccc(Cl)cc2)C(=O)c2ccccc2S3=O)CC1 (stereo not given)	-14%	-24%	-4%	-9%	-18	-3%
CCOC(=O)c1[nH]c2ccccc2c1N=CN(C)C	.	1%	.	2%	0	.
O=C1CC(c2ccc(Cl)c([N+](=O)[O-])c2)c2ccc3ccccc3c2N1 (stereo not given)	?	?	-3%	?	-11	-28%
COc1ccccc1NC(=O)N(Cc1cccs1)Cc1cc2cc3c(cc2[nH]c1=O)OCO3	?	?	-7%	16µM*	8	?
COc1cccc(C2C=C(c3ccc(C)c(C)c3)Nc3nnnn32)c1OC (stereo not given)	.	5.2µM*	.	3.7µM*	.	.
CCCOCc1cc(CN2CCN(c3cccc(Cl)c3)CC2)c(O)c2ncccc12	.	5.8µM*	.	5.2µM*	.	.
CCOC(=O)c1c(-c2ccccc2)oc2ccc(O)c(CN3CCOCC3)c12	33%	23µM*	-17%	23µM*	0	?

Compound activity deposited in PubChem BioAssay by National Center for Advancing Translational Sciences (NCATS).
